17 compounds from ChEMBL document CHEMBL2218924, “A broad activity screen in support of a chemogenomic map for kinase signalling research and drug discovery” (Biochem J, 2013) can be followed below.

Assay [1] deals with Ribosomal protein S6 kinase alpha-3 (Homo sapiens) (UniProt P51812). Particulars: at 1 µM.
The target is the same in assay [2]. The following applies: at 10 µM.
The target in assay [3] is Ribosomal protein S6 kinase alpha-6 (Homo sapiens) (UniProt Q9UK32). Particulars: at 1 µM.
Assay [4] addresses Mitogen-activated protein kinase 14 (Homo sapiens) (UniProt Q16539). Particulars: at 1 µM.
Assay [5] shares this target. Particulars: at 10 µM.
Assay [6] concerns the target Mitogen-activated protein kinase 11 (Homo sapiens) (UniProt Q15759). The following applies: at 1 µM.
Assay [7] shares this target. The following applies: at 10 µM.
The target in assay [8] is T1, Serine/threonine-protein kinase Sgk1 (Homo sapiens) (UniProt O00141).
T1 sequence (whole entry): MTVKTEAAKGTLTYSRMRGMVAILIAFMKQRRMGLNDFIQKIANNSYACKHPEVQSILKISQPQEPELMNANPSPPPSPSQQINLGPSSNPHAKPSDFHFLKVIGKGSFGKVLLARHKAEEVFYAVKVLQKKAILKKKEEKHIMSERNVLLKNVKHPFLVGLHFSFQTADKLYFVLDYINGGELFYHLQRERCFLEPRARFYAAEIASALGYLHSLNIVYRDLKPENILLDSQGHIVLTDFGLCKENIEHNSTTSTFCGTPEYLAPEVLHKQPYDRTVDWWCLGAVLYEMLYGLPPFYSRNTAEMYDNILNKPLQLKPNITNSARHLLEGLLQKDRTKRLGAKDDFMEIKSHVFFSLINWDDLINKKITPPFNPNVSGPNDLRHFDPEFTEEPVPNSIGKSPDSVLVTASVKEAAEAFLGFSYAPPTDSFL
Particulars: at 1 µM.

Assay [9] deals with T1, Serine/threonine-protein kinase Sgk1 (Homo sapiens). Particulars: at 10 µM.
For assay [10], the target named is T2, Serine/threonine-protein kinase Sgk2 (Homo sapiens) (UniProt Q9HBY8).
T2 sequence (whole entry): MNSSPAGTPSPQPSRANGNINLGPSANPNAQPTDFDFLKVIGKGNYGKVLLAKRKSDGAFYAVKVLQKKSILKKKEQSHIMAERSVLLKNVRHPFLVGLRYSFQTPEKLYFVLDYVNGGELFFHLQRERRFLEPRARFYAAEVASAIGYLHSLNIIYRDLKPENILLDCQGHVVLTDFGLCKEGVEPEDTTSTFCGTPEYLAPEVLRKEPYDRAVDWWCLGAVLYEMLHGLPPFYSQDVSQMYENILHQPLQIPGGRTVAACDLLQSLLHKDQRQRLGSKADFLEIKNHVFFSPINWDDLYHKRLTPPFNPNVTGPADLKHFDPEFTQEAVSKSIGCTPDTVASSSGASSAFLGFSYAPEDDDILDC
The following applies: at 1 µM.

Assay [11] concerns the target T2, Serine/threonine-protein kinase Sgk2 (Homo sapiens). Particulars: at 10 µM.
Assay [12] has as its target Ribosomal protein S6 kinase alpha-1 (Homo sapiens) (UniProt Q15418). Particulars: at 10 µM.
Assay [13] addresses T3, Mitogen-activated protein kinase 13 (Homo sapiens) (UniProt O15264).
T3 sequence (whole entry): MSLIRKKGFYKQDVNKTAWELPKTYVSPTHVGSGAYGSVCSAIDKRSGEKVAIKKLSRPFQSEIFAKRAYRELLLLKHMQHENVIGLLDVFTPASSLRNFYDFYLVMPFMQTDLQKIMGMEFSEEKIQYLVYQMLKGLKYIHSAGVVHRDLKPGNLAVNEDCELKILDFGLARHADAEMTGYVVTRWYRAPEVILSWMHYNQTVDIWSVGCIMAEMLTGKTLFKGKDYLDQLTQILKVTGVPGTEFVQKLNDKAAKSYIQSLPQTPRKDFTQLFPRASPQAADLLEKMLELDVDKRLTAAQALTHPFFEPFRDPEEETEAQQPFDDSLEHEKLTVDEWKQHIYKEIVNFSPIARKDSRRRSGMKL
Particulars: at 10 µM.

Assay [14] has as its target Serine/threonine-protein kinase SIK1 (Homo sapiens) (UniProt P57059). Particulars: at 1 µM.
Assay [15] has as its target Ribosomal protein S6 kinase alpha-2 (Homo sapiens) (UniProt Q15349). Particulars: at 1 µM.
Assay [16] shares this target. The following applies: at 10 µM.
The target in assay [17] is Ribosomal protein S6 kinase alpha-6 (Homo sapiens) (UniProt Q9UK32). The following applies: at 10 µM.
Assay [18] addresses Ribosomal protein S6 kinase alpha-1 (Homo sapiens) (UniProt Q15418). The following applies: at 1 µM.
In assay [19] the target is T4, Serine/threonine-protein kinase Sgk3 (Homo sapiens) (UniProt Q96BR1).
T4 sequence (whole entry): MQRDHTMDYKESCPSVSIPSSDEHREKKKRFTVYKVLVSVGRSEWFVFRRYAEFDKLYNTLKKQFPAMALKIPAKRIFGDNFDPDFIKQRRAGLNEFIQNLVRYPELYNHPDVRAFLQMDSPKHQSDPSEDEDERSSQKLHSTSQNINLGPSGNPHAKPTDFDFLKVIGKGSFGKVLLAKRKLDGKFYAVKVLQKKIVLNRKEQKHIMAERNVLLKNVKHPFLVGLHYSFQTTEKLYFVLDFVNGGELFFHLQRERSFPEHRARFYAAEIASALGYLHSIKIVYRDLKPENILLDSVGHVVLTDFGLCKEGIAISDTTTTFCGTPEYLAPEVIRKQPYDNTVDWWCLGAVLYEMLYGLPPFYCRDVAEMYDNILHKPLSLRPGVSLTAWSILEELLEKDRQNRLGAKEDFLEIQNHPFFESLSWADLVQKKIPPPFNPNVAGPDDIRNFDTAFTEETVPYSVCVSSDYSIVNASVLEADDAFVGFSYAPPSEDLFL
Particulars: at 10 µM.

Assay [20] addresses T3, Mitogen-activated protein kinase 13 (Homo sapiens). Particulars: at 1 µM.

Sequence of Serine/threonine-protein kinase SIK1 (Homo sapiens) (P57059 whole entry): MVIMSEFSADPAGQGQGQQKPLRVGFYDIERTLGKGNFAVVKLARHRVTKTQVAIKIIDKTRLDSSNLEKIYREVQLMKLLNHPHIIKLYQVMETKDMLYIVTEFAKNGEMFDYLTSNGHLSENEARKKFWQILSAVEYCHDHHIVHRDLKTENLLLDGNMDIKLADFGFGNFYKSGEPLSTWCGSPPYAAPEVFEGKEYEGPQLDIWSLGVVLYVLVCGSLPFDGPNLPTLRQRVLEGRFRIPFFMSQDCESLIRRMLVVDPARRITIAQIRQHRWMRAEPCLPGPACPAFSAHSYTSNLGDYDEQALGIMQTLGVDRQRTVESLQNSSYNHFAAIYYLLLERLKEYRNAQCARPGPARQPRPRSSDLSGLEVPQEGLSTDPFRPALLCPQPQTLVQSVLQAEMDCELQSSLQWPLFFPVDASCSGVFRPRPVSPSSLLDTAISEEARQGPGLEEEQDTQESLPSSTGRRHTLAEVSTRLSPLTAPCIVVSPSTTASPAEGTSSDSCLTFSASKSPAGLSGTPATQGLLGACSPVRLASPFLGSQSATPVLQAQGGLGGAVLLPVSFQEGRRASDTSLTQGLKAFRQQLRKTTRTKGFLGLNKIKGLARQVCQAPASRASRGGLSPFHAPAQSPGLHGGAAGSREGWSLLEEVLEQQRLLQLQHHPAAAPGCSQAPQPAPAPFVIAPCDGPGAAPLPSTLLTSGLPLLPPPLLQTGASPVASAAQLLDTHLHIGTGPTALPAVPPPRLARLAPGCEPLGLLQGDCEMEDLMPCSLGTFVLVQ
Sequence of Ribosomal protein S6 kinase alpha-1 (Homo sapiens) (Q15418 whole entry): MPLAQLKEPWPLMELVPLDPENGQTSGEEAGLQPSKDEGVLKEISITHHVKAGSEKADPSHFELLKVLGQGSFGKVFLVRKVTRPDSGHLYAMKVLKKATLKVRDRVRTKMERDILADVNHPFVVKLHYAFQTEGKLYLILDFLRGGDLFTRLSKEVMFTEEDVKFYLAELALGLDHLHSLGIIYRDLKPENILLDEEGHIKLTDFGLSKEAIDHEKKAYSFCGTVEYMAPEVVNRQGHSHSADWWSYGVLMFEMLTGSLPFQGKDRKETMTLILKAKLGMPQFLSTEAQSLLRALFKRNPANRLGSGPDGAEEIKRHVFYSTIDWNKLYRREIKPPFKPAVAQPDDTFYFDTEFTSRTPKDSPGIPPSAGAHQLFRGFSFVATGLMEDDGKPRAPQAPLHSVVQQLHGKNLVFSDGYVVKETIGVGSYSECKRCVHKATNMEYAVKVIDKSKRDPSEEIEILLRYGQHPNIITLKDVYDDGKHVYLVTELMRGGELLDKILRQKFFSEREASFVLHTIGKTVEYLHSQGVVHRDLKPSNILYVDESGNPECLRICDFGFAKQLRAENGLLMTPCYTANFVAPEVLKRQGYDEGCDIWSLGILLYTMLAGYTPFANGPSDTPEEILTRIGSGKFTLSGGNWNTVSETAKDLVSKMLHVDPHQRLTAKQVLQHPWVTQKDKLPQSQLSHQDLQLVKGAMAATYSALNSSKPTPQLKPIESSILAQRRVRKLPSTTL
Sequence of Ribosomal protein S6 kinase alpha-6 (Homo sapiens) (Q9UK32 whole entry): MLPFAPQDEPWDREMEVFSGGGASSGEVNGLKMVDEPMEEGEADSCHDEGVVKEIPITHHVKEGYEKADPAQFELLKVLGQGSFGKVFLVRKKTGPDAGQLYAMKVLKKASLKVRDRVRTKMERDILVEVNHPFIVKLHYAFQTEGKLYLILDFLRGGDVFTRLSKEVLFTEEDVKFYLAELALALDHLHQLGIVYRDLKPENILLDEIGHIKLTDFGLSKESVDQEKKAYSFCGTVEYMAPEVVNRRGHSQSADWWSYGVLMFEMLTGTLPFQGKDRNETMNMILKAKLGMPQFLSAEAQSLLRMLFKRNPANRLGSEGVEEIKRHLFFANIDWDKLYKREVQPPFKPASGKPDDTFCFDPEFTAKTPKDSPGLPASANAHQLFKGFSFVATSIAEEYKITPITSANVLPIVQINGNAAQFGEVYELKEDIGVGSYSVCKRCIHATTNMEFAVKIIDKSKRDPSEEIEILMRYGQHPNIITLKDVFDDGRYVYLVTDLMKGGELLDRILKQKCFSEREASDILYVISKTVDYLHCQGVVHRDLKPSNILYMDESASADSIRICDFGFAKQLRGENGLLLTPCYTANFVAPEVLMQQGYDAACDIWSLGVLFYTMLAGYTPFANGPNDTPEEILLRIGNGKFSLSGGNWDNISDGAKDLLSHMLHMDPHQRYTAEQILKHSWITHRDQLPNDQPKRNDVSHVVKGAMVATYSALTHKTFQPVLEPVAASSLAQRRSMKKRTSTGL
Sequence of Mitogen-activated protein kinase 11 (Homo sapiens) (Q15759 whole entry): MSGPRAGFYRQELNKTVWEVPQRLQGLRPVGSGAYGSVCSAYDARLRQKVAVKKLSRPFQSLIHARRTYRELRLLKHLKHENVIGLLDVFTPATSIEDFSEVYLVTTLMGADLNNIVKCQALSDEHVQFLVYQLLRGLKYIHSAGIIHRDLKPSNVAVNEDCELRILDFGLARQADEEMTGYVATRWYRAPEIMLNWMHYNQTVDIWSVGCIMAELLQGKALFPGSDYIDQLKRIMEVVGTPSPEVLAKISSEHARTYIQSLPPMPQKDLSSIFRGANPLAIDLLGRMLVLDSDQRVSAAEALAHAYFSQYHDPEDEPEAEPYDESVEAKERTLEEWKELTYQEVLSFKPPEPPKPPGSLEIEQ
Sequence of Ribosomal protein S6 kinase alpha-3 (Homo sapiens) (P51812 whole entry): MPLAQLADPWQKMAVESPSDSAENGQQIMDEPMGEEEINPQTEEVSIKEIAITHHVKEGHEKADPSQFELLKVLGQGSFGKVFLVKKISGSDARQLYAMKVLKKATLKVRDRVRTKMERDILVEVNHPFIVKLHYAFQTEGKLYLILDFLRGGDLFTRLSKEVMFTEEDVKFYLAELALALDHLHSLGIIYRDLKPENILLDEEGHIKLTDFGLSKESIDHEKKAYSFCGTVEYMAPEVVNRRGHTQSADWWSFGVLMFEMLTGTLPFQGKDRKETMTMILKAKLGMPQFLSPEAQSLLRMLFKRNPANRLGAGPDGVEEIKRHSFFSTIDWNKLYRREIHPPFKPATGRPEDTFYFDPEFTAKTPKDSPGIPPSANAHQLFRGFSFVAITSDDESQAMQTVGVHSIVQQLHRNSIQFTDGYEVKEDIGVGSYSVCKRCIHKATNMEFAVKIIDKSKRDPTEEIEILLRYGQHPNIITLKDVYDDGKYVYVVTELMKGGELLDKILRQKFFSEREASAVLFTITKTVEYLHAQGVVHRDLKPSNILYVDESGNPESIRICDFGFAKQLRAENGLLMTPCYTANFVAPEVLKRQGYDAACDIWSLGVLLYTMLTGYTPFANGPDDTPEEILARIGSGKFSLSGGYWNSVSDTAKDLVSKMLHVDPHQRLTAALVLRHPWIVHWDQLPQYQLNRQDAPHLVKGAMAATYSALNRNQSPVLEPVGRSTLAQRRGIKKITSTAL
Sequence of Ribosomal protein S6 kinase alpha-2 (Homo sapiens) (Q15349 whole entry): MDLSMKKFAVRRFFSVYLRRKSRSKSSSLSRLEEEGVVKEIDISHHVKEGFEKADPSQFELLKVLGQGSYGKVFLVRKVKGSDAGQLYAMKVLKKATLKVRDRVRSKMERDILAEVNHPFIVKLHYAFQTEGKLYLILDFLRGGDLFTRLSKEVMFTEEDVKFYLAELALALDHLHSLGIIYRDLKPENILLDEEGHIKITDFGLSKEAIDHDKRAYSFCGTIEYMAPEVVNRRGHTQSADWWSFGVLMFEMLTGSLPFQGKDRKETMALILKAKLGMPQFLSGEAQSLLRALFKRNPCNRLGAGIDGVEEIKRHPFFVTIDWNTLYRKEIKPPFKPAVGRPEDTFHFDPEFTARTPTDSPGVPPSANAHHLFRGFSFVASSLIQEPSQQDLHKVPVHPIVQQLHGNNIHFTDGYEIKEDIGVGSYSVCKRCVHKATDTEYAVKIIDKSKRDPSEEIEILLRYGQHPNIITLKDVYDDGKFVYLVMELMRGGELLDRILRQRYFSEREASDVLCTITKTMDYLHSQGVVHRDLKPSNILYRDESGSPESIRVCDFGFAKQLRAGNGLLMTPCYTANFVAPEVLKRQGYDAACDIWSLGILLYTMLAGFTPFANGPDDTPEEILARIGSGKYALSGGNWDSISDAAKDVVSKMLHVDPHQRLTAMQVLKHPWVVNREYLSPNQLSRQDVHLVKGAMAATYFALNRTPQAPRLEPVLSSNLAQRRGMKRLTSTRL
Sequence of Mitogen-activated protein kinase 14 (Homo sapiens) (Q16539 whole entry): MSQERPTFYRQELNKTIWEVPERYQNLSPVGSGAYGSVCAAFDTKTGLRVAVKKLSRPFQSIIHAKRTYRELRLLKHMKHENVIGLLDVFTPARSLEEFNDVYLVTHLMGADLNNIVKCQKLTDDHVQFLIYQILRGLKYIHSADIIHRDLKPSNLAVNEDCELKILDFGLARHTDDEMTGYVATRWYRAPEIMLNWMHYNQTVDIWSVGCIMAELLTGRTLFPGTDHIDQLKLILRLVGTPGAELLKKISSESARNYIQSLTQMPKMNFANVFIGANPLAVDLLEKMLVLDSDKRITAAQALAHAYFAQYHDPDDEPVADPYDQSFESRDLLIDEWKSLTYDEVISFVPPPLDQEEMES

Take `NC(=O)c1ccc(-c2nc(-c3ccc4c(c3)OCCO4)c(-c3ccccn3)[nH]2)cc1`: the residual activity in assay [1] was found to be 56%; in [2], 53%; in assay [3], 90%; in assay [4] it was 77%; in assay [5] it was 37%; in [6], 93%. For the same compound, the residual activity in assay [7] stood at 88%; in assay [8], 98%; in assay [9] it was 90%; in assay [10], 97%; in [11], 89%.

With `NC(=O)c1cccc(-c2cc(Nc3ccc(OC(F)(F)F)cc3)ncn2)c1`, the residual activity in assay [12] was determined as 94%; in assay [1], 57%; in assay [2], 40%; in assay [13], 96%; in [9], 159%; in [10], 92%. Further, the figures for the residual activity in [11] and in [14] were 92% and 96%, respectively.

Consider `CCOC(=O)c1c(C)[nH]c(/C=C2\C(=O)Nc3ccccc32)c1C`, for which the residual activity in assay [1] amounted to 88%; in assay [2], 75%; in assay [15], 72%; in assay [16], 77%; in assay [3] it was 88%; in assay [17], 90%. For the same compound, the residual activity in [6] amounted to 98%; in assay [7] it was 77%; in assay [10] it was 82%; in assay [11], 76%.

For `O=S(=O)(c1cccc2cnccc12)N1CCCNCC1`, the residual activity was 84% in assay [18]; 47% in assay [12]; 85% in [3]; 49% in assay [17]; 84% in assay [8]; 67% in [11]. Further, the residual activity in assay [14] came to 126%.

With `O=C(c1ccccc1)c1ccc(N2CCOCC2)cc1O`, the residual activity in assay [18] came out at 96%; in assay [12], 85%; in assay [1], 45%; in [2] it was 38%; in assay [17] it was 130%; in assay [4] it was 79%. The residual activity in assay [5] was determined as 83%; in assay [6], 96%; in assay [7] it was 91%; in assay [8] it was 79%; in assay [9] it was 95%; in assay [10], 134%. For the same compound, the residual activity amounted to 68% in [11], 88% in assay [19] and 97% in [14].

For the compound `COc1ccc(-c2cnc3c(-c4ccsc4)cnn3c2)cc1`, the residual activity in assay [1] is 67%; in assay [2], 51%; in [3], 100%; in [17] it was 136%; in [4] it was 81%; in [6], 94%. Further, the residual activity in assay [7] turned out to be 95%; in [8], 99%; in assay [9] it was 94%; in assay [10], 97%; in assay [11] it was 83%; in [14], 87%.

In the case of `N#Cc1c(NC(=O)c2cccc3ccccc23)sc2c1CCCC2`, the residual activity is 94% in [12]; 49% in assay [1]; 51% in [2]; 92% in assay [3]; 90% in [17]; 90% in assay [11]. Further, the residual activity was determined as 86% in assay [19] and 136% in [14].

Regarding `O=C(NC(NC(=S)Nc1ccc(F)c([N+](=O)[O-])c1)C(Cl)(Cl)Cl)C(c1ccccc1)c1ccccc1` (stereo unspecified), the residual activity in assay [3] was 80%; in [17], 94%; in [6], 98%; in assay [7], 97%; in assay [20], 95%; in assay [13], 104%. Further, the results for the residual activity in [9], in assay [19] and in assay [14] were 83%, 77% and 136%, respectively.

Turning to `O=c1cc(N2CCOCC2)oc2c(-c3ccccc3)cccc12`, the residual activity was 138% in assay [18]; 69% in [1]; 55% in assay [2]; 101% in assay [20]; 71% in assay [13]; 75% in [8]. Moreover, the residual activity in assay [19] amounted to 74%.

In the case of `Fc1ccc(-c2nc3n(c2-c2ccncc2)CCS3)cc1`, the residual activity in assay [18] came out at 73%; in [12] it was 81%; in [1], 64%; in assay [2], 52%; in [17] it was 92%; in assay [4], 16%. In addition, the residual activity in assay [5] was found to be 3%; in assay [6], 80%; in assay [7], 23%; in assay [14], 139%.

In the case of `O=C1Nc2ccccc2/C1=C\c1c(Cl)[nH]c2ccccc12`, the residual activity in assay [1] was 60%; in assay [2], 25%; in assay [16], 44%; in [3], 51%; in assay [17] it was 33%; in assay [5], 45%. The residual activity in assay [6] worked out at 99%; in assay [11] it was 77%; in assay [19], 79%; in [14], 120%.

Regarding `Oc1cccc(-c2nc(N3CCOCC3)c3oc4ncccc4c3n2)c1`, the residual activity is 141% in assay [18]; 98% in [12]; 70% in assay [1]; 64% in [2]; 66% in [11]; 91% in assay [14].

With `CC(C)[C@H](CO)Nc1nc(Nc2cc(N)cc(Cl)c2)c2ncn(C(C)C)c2n1`, the residual activity worked out at 32% in [18]; 6% in [12]; 18% in assay [3]; 6% in assay [17]; 95% in assay [5]; 119% in [6]. Further, the residual activity worked out at 99% in assay [7], 95% in assay [10], 51% in [11] and 92% in [19].

For the compound `CCN1/C(=C/C(C)=O)Sc2ccc(OC)cc21`, the residual activity in assay [15] stood at 77%; in assay [16], 57%; in [19], 65%.

Consider `Nc1ncnc2c1cnn2-c1ccccc1`, for which the residual activity in assay [12] was determined as 88%; in assay [16], 84%; in assay [4], 83%; in [6] it was 97%; in [7] it was 85%; in [8], 90%. Besides, the residual activity in assay [9] came out at 98%; in assay [11], 68%; in [19], 93%.

Consider `Cn1sc(=O)n(Cc2ccccc2)c1=O`, for which the residual activity in assay [1] stood at 49%; in assay [2], 65%; in assay [15], 99%; in [16], 97%; in assay [3] it was 95%; in [17], 93%. In addition, the residual activity stood at 87% in assay [4]; 87% in [5]; 89% in [6]; 89% in assay [7]; 100% in [20]; 98% in [13]. Moreover, the residual activity in assay [8] was found to be 91%; in assay [9] it was 96%; in [10], 91%; in assay [19], 86%.

As to `O=C(O)/C=C/c1cc(Br)c(Br)c(Br)c1Br`, the residual activity in assay [18] is 110%; in [12], 89%; in [1] it was 59%; in assay [2], 43%; in assay [4], 77%; in assay [5], 90%. Further, the residual activity amounted to 107% in assay [6]; 126% in assay [7]; 103% in assay [20]; 93% in [13]; 100% in assay [8]; 49% in assay [9]. Further, the residual activity was determined as 83% in [10], 41% in assay [11] and 84% in assay [19].
